Screening results as filed in PubChem.
Hits are enriched below; roughly 19% of the tested compounds scored in any of these assays.
DT40 TDP1 CPT: growth inhibition of DT40 Tdp1-/-;hTDP1 cells with camptothecin (screen for TDP1 inhibitors); chicken DT40 Tdp1-/-;hTDP1 cells + 20 nM CPT, ATP luminescence, 48 h; actives 12% (n = 420,000); Potency, µM (highest dose often 46.2 µM), actives largely listed as inhibitors; also: nearly all actives have a fitted effect of over 55% in size
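Chicken DT40 Tdp1-/- cells stably complemented with human TDP1 were seeded at 400 cells/well in medium containing 20 nM camptothecin, exposed to pin-transferred compounds, and grown at 37 °C for at least 48 hr. Viability was read as ATP luminescence.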
HT1080 IDH1KD tx: kills HT-1080 cells with IDH1 knockdown | Potency, µM (doses to about 46.1 µM), usual class: cytotoxic | actives 2% (n = 360,000) | AID 686971 | HT-1080 IDH1 knockdown viability, ATP luminescence, 48 h
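Using the IDH1-knockdown HT-1080 line run in the same batch and compound series as the NT line, viability after 48 h at 37 °C was determined by CellTiter-Glo luminescence and expressed as % activity.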
IL1B secr inh: inhibitors of inflammasome signaling (IL-1 beta secretion) | AID 743279 | activity change, % at 57.5 µM | actives 4.7% (n = 360,000) | THP-1 LPS/ATP IL-1B secretion, AlphaLISA, 16 h; active compounds read low; in the data active = activity change below about -50%; inconclusive = mostly about -30% to -49%
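THP-1 cells pretreated 1 hr with compounds (up to 57.5 uM final), then stimulated with LPS (250 ng/mL final) plus ATP (1.25 mM final); secreted IL-1B measured by AlphaLISA after 16 hr, decreased signal indicating inhibition.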
TDP1 cell noCPT: qHTS for Inhibitors of human tyrosyl-DNA phosphodiesterase 1 (TDP1): qHTS in cells in absence of CPT; DT40 Tdp1-/- hTDP1 cells, no CPT, ATP luminescence, 48 h; Potency, µM (highest dose often 46.2 µM), actives largely listed as inhibitors; actives 15% (n = 420,000); AID 686978, 2013; also: nearly all actives have a fitted effect of over 55% in size
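DT40 Tdp1-/-;hTDP1 cells, no CPT (DMSO vehicle only), 400 cells/well; compounds pin-transferred; ≥48 hr, 37 °C; CellTiter-Glo 30 min RT dark, luminescence read.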
HT1080-NT tox: kills 2HG-producing HT-1080-NT fibrosarcoma cells; HT-1080-NT fibrosarcoma viability, CellTiter-Glo ATP luminescence, 48 h; actives 1.6% (n = 360,000); Potency, µM (series often up to 46.1 µM), hits mostly cytotoxic;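 also: NT is the 2HG producing partner of a matched IDH1 knockdown line; nearly all actives have a fitted effect of over 55% in size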
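750 cells/well, RPMI + 5% FBS; 2 h settle, compound pin-transfer, 48 h at 37 degrees C. CellTiter-Glo 10 min RT, luminescence. Normalized to DMSO and media-only wells.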
A number is an active result; n = inactive; u = inconclusive; x = no result given. Unless noted, calls follow the shape of the dose curve; as a rule, active = well fitted curve in the direction sought with a large enough effect; inconclusive = small, poorly fitted or top-dose-only effect, or another doubt; inactive = no such curve, though single readings can be large; an effect the other way counts as inactive or inconclusive.

SMILES | DT40 TDP1 CPT | HT1080 IDH1KD tx | IL1B secr inh | TDP1 cell noCPT | HT1080-NT tox
Cc1onc(-c2c(F)cccc2Cl)c1C(=O)c1ccccc1O | n | 25.9µM | n | u | u
Cc1ccc(S(=O)(=O)NCCC(=O)OCC(=O)NCCc2ccccc2)cc1C | n | n | n | n | n
Cc1nc(-c2ccc(F)cc2)c(CC(=O)N(C)CC(=O)Nc2cccc(F)c2)s1 | u | n | n | u | n
COc1ccccc1C(=O)NC(=O)Nc1ccc(-n2nc(C(F)(F)F)cc2C(F)(F)F)cc1 | u | x | x | 15µM | x
O=C(Nc1ccc([N+](=O)[O-])cc1)Nc1ccc(OC(F)F)c(Cl)c1 | 2.31µM | u | -88.8 | 1.64µM | u
COc1cc(OC)c(NC(=O)Cn2cnc3sc(C)c(S(=O)(=O)N4CCOCC4)c3c2=O)cc1Cl | n | n | n | n | n
Cc1cc(C)cc(NC(=O)c2cccc(N3CCCS3(=O)=O)c2)c1 | 14.6µM | x | x | u | x
O=C(COc1ccccc1F)NC12CC3CC(CC(C3)C1)C2 | u | n | n | u | n
O=C(Nc1ccncc1)c1cc(S(=O)(=O)N2CCCCC2)ccc1Cl | 9.2µM | n | n | u | n
O=C(C[C@@H]1CC[C@@H]2[C@H](COC[C@H](O)CN2C(=O)Nc2ccc(F)cc2)O1)NCCc1ccncc1 | n | n | n | n | n
CCc1nnc(NC(=O)CSc2nc3c([nH]c4ccccc43)c(=O)n2-c2cc(C)cc(C)c2)s1 | u | x | x | 16µM | x
CC1CCN(S(=O)(=O)c2ccc3c(c2)oc(=O)n3CC(=O)NCc2ccc(F)cc2)CC1 | 11.6µM | x | x | 8.2µM | x
COc1ccc2[nH]c(C)c(CCNC(=S)Nc3ccccc3OC)c2c1 | 18µM | n | n | 23µM | n
Cc1csc(C)[n+]1CCC1CCCCC1 | u | x | x | 12.6µM | x
COc1ccc(CN(CC(O)COc2cccc3[nH]cc(C)c23)C(C)(C)C)cc1 (stereo not given) | u | n | n | u | n
CCCN(CCC)CCNC(=O)c1cc2c(=O)n(CC)c3ccccc3c2s1 | n | n | n | u | n
Cc1ccc(S(=O)(=O)N2CCOCC2)cc1C(=O)OCc1nnc(-c2ccccc2)o1 | u | n | n | u | n
Cc1c(C(=O)N2CCC(C)CC2)c(S(=O)(=O)Nc2ccc(OC(F)(F)F)cc2)c(C)n1C | u | x | x | 16µM | x
C=CCNC(=S)NNC(=O)CC12CC3CC(CC(C3)C1)C2 | n | n | x | n | n
Cc1ccc(S(=O)(=O)N2CCCC2)cc1C(=O)N1CCN(Cc2ccccc2)CC1 | n | n | n | u | n
Cc1ccc(NC(=O)C(C)c2ccc([N+](=O)[O-])cc2)cc1Cl (stereo not given) | u | u | -104.0 | u | u
Cc1ccc(C)c(N2CCN(CCCNC(=O)c3cnn(-c4cccc(Cl)c4)c3C3CCN(C(=O)OC(C)(C)C)CC3)CC2)c1 | 4.6µM | x | x | 5.8µM | x
O=C(NCc1ccccc1)c1ccc2c(=O)[nH]c3c(C(=O)NCC4CCCO4)sc(=S)n3c2c1 (stereo not given) | n | n | n | u | n
CC(=O)c1ccc(N2CCN(S(=O)(=O)c3ccc4c(c3)CC(=O)N4)CC2)cc1 | n | n | n | n | n
CC(C)NC(=O)N1CC2(CCN(C(=O)c3cc(C(F)(F)F)cc(C(F)(F)F)c3)CC2)C1 | n | x | x | n | x
SMILES | DT40 TDP1 CPT | HT1080 IDH1KD tx | IL1B secr inh | TDP1 cell noCPT | HT1080-NT tox
CN(C)/N=C/C=C1\CCC/C(=C\c2ccc(F)c(F)c2)C1=O | u | n | -106 | 26µM | n
CCOC(=O)c1c(CSc2ccccc2)oc2ccc(O)cc12 | u | n | n | 21µM | n
CC1(C(=O)Nc2cccc3ccccc23)CCN1C(=O)Cc1ccccc1Cl (stereo not given) | u | n | n | u | n
COc1cc(NC(=O)c2ccc([N+](=O)[O-])o2)ccc1NC(=O)c1cccs1 | 2.3µM | n | -90 | 3.7µM | n
Cc1nn(C)c(C(=O)Nc2c(C)nn(Cc3c(F)c(F)c(F)c(F)c3F)c2C)c1Br | 8.2µM | n | n | 3.7µM | n
CCOc1ccc(N/C(N)=N/c2nc(CSc3nnc(C)s3)cc(=O)[nH]2)cc1 | 0.65µM | 0.92µM | n | 0.58µM | 0.21µM
CCC1CCCCN1Cc1c(O)ccc2c(=O)c(-c3ccccc3)coc12 (stereo not given) | 7.3µM | u | n | 10µM | u
COc1ccc(C(=O)N2CCc3ccc(NC(=O)c4ccccn4)cc3C2)cc1F | 21µM | u | n | 23µM | n
CCOc1ccccc1NC(=O)C1CCN(S(=O)(=O)c2ccc3[nH]c(=O)ccc3c2)CC1 | n | x | x | n | x
CC(=O)OCCCNc1cc(Sc2ccc(Cl)cc2)c2nonc2c1[N+](=O)[O-] | 2.06µM | n | u | 3.66µM | n
C[C@H](CO)N1C[C@H](C)[C@@H](CN(C)S(=O)(=O)c2cccs2)Oc2c(NC(=O)Nc3ccccc3)cccc2C1=O | n | n | n | n | n
O=C(NCCc1ccc2c(c1)OCCO2)c1cccc(S(=O)(=O)N2CCCC2)c1 | u | n | n | u | n
O=C(CC1SCCNC1=O)NCc1ccccc1 (stereo not given) | n | n | n | n | n
COc1ccc(CN(Cc2ccccc2)C(=O)COC(C)=O)cc1COc1ccc(NC(C)=O)cc1 | u | n | x | u | n
COc1ccc(C[C@H]2CN3C(=NC[C@@H]3Cc3ccc(O)cc3)N2C[C@H](C)NC(=O)CCC2CCCCC2)cc1 | 8.2µM | n | n | 16.4µM | n
O=C(Nc1ccc2c(c1)Cc1ccccc1-2)c1cccnc1 | n | n | n | u | n
Cc1cc(N/N=C/c2ccc(O)cc2)nc(NS(=O)(=O)c2ccccc2)n1 | n | n | n | u | n
NCCNC(=O)Cn1c(=O)c2c3c(sc2n(Cc2ccccc2)c1=O)CCCC3 | 20.6µM | u | -77.6 | 23.1µM | u
Cc1ccc(S(=O)(=O)N2CCCC2)cc1C(=O)NCc1ccccn1 | n | n | n | n | n
COc1ccc(CCNC(=O)c2ccc3c(c2)N(Cc2cccc(C)c2)C(=O)c2ccccc2S3(=O)=O)cc1OC | 8.2µM | x | x | 12µM | x
CC(C(=O)OCC(=O)c1ccc([N+](=O)[O-])cc1)N1C(=O)C2C3CCC(C3)C2C1=O (stereo not given) | 16.4µM | n | n | u | n
CC(C)OC(=O)CSc1nnc(-c2ccccc2)n1N | n | n | u | n | n
Cc1ccc2c(Sc3ccccc3)c(C(=O)NCc3ccccc3F)[nH]c2c1 | 9.2µM | x | x | u | x
COCCNc1nc(NCc2cccc(Cl)c2)c2cnn(C)c2n1 | u | x | x | 15µM | x
COc1ccc(-c2cn3c(n2)sc2cc(C(=O)Nc4ccc(C)cc4C)ccc23)cc1 | n | x | x | u | x
